Drawing on PubChem BioAssay AID1490 (National Center for Advancing Translational Sciences (NCATS), 2009), this text covers largest response in the series, negative = inhibition and Potency for 94 molecules.

Values joined by “and” are separate entries in the source; they are usually repeats but may differ in a detail not shown here. Identical values can stand only once. The campaign covered roughly 310,000 compounds. About 11,000 (3.5%) were called active. Roughly 4% stayed inconclusive and do not appear here. Calls follow the shape of the dose curve; as a rule, active = well fitted inhibition curve with a large enough effect; inconclusive = small, poorly fitted or top-dose-only effect, or another doubt; inactive = no such curve, though single readings can be large or run the other way. For the sample, actives were picked, then their nearest neighbours and some compounds at random.
Potency is read from the fitted curve at half-maximal effect.

The target in this test is 4'-phosphopantetheinyl transferase ffp (Bacillus subtilis) (UniProt Q9F4F7). The test is described as follows: qHTS Assay for Inhibitors of Bacillus subtilis Sfp phosphopantetheinyl transferase (PPTase).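 Also: the enzyme is Sfp with the accession as filed and its product quenches rhodamine fluorescence.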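 As to largest response in the series, negative = inhibition: 0% = enzyme reaction without inhibitor and -100% = no enzyme wells.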 The note with it: Biochemical Sfp PPTase activity. The method in brief: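 Fluorescence-quenching assay with 15 nM Sfp, 5 uM rhodamine-CoA and 12.5 uM BHQ-2-labelled ybbR peptide in pH 7.6 Hepes/MgCl2 buffer. Enzyme was pre-incubated with compound for 15 min at room temperature. Rate was taken from the 30-min fluorescence change (525/598 nm).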
On the technique in general: Quantitative high-throughput screening tests each substance at several concentrations.
Take `Cc1cc(C)nc(N/N=C/c2ccncc2)n1`: the largest response in the series, negative = inhibition is -9.4% (inactive).
On to `CN(Cc1ccco1)c1ncncc1-c1ccoc1`, for which the Potency is 79.4 µM (active).
Regarding `COc1ccccc1NC(=O)CSc1nnc(C)n1CC1CCCO1` (centres undefined), the largest response in the series, negative = inhibition is 14.7% (inactive).
The same measure, in the same setting: the result for `O=C(CCc1nnc(Cc2ccc3c(c2)OCO3)o1)NCCc1ccccc1Cl` reads -0.572% (inactive).
`Cc1cccc(-c2nc3ccc(C(=O)NCCN4CCN(C)CC4)cc3nc2-c2cccc(C)c2)c1`: the Potency is 50.1 µM (active).
Regarding `Fc1cccc(Cl)c1CSc1ccc(-c2ccco2)nn1`, the Potency was 39.8 µM (active).
Regarding `O=C(CC1SC(=Nc2ccccc2)N(Cc2ccccn2)C1=O)Nc1cccc(Cl)c1` (centres undefined), the Potency was 44.7 µM (active).
Turning to `COc1ccc(N2CCN(C(=S)Nc3ccc(S(N)(=O)=O)cc3)CC2)cc1`, the Potency is 11.2 µM (active).
On to `COc1cccc(C2Nc3cccc4cccc(c34)N2)c1`, for which the largest response in the series, negative = inhibition is 6.1% (inactive).
Same read-out and setting: with `Cc1[nH][nH]c(=O)c1C(c1ccc2c(c1)OCO2)c1c(C)[nH][nH]c1=O` the figure was 5.9% (inactive).
For the molecule `Oc1ccc(CNc2ccccc2O)cc1`, the Potency is 50.1 µM (active).
Turning to `O=C(NC(=S)NC1CCS(=O)(=O)C1)c1cccc([N+](=O)[O-])c1` (centres undefined), the largest response in the series, negative = inhibition was -2.6% (inactive).
On to `COc1c(O)c2c(=O)cc(OC)c3c4c(OC)cc(=O)c5c(O)c(OC)c6c(c(c1C[C@@](C)(O)[C@H]6C(C)=O)c23)c54`, for which the largest response in the series, negative = inhibition is -14.1% (inactive).
Same read-out and setting: with `c1ccc2nc(C3=NCCN3)cnc2c1` the figure was 2.82% (inactive).
Still for that read-out and setting: with `O=C(c1cccc([N+](=O)[O-])c1)N1CCN(C(=O)c2ccco2)CC1` the figure was 3.81% (inactive); with `COc1cc(COCC(O)CN2CCN(Cc3ccc4c(c3)OCO4)CC2)cc(OC)c1OC` (centres undefined), 8.76% (inactive).
Consider `Cn1c(CNc2nc(-c3ccccc3)cs2)nnc1SCC(=O)c1ccccc1`, for which the largest response in the series, negative = inhibition is 3.73% (inactive).
For the molecule `O=C1N/C(=C/c2cccn2-c2ccccc2)C(=O)N1c1cccc(Cl)c1`, the largest response in the series, negative = inhibition is 12.7% (inactive).
The same measure, in the same setting: with `CC(=O)c1cc(C#N)c(N2CCCCC2)nc1C` the figure was 10.1% (inactive).
Consider `CCC(c1nnnn1Cc1ccccc1)N(Cc1cc2cc(OC)ccc2[nH]c1=O)CC1CCCO1` (centres undefined), for which the largest response in the series, negative = inhibition is -86% (inactive).
Take `O=C(CCCN1C(=O)/C(=C\c2ccco2)SC1=S)Nc1cccc2ccccc12`: the Potency is 56.2 µM (active).
In the case of `CC(C)(C)OC(=O)N1CCC(C(=O)NNC(=O)c2ccc(Cl)cc2Cl)CC1`, the largest response in the series, negative = inhibition is 5.93% (inactive).
As to `O=C(NC(=S)Nc1ccccc1C(=O)O)c1ccc(-c2ccc(Br)cc2)o1`, the Potency was 31.6 µM (active).
Turning to `Cc1cc(=O)[nH]c(Nc2cccc(Br)c2)n1`, the largest response in the series, negative = inhibition is -3.95% (inactive).
Same read-out and setting: with `O=C(CN(C(=O)CNC(=O)c1cccs1)c1cccc(F)c1)NC1CCCCC1` the figure was 6.32% (inactive); with `O=C(NCC(=O)N1CCC2(CC1)NCCc1[nH]cnc12)c1ccc(Br)cc1`, 9.84% (inactive); with `CCOC(=O)c1c(C)nc(-c2ccccc2)nc1NC(=O)C(C)C`, -3.48% (inactive).
With `FC(F)(F)C1CCCN(c2nsc3ccccc23)C1` (centres undefined), the Potency is 15.8 µM (active).
With `COC(=O)c1ccc(NC(=O)CSc2nncn2-c2cccnc2)cc1`, the largest response in the series, negative = inhibition is 16.4% (inactive).
Turning to `O=C(N/N=C/c1ccc2c(c1)OCO2)C(=O)N1CCCC1`, the largest response in the series, negative = inhibition is 24.9% (inactive).
`Cc1ccc(-c2ccc(/C=C(\C#N)C(N)=S)o2)c([N+](=O)[O-])c1`: the Potency was 35.5 µM (active).
On to `CCCOc1ccc(/C(O)=C2/C(=O)C(=O)N(CCN(C)C)C2c2ccc(OC)c(OC)c2)cc1` (centres undefined), for which the Potency is 79.4 µM (active).
Take `O=C(NNc1ccccn1)c1ccc(Cl)nc1`: the Potency was 56.2 µM (active).
For `CCOc1ccc(-n2c(SCC(N)=O)nnc2-c2ccco2)cc1`, the largest response in the series, negative = inhibition is 27.1% (inactive).
On to `CCOC(=O)CSc1nc(C)c(Oc2ccc(Cl)cc2Cl)c(=O)[nH]1`, for which the largest response in the series, negative = inhibition is 11.2% (inactive).
The same measure, in the same setting: with `CCc1ccccc1NC(=O)CSc1nnc([C@@H](NC(=O)OC(C)(C)C)C(C)CC)o1` (some centres undefined) the figure was 6.3% (inactive).
Same read-out and setting: the result for `CC1(C)SC2c3ccccc3C(=O)N2[C@@H]1C(=O)NCc1ccco1` (some centres undefined) reads -10.3% (inactive).
On to `O=C(N/N=C/c1cc2c(cc1Br)OCO2)C1COc2ccccc2O1` (centres undefined), for which the largest response in the series, negative = inhibition is 0.904% (inactive).
Same read-out and setting: with `O=C(c1ccc(Cn2cc([N+](=O)[O-])cn2)o1)N1CCCC1` the figure was 5.1% (inactive); with `COC(=O)CN1C(=O)[C@H]2[C@@H](C3CC3)N3C(=O)CN(Cc4ccc(-c5ccccc5)cc4)C(=O)[C@@]3(Cc3ccccc3)[C@H]2C1=O`, 13% (inactive).
`Fc1ccc(COc2cccc(-c3n[nH]c(=S)o3)c2)cc1`: the Potency is 39.8 µM (active).
For `CCCCOC(=O)Cn1c(=O)n(CC(=O)OCCCC)c2cc(C)ccc21`, the largest response in the series, negative = inhibition was 7.32% (inactive).
With `COc1ccc(-c2nc(SCC(=O)N3CCOCC3)n[nH]2)cc1`, the largest response in the series, negative = inhibition is 18.2% (inactive).
Still for that read-out and setting: the result for `COc1ccc(N2CCN(S(=O)(=O)c3cc(Br)cnc3N)CC2)cc1` reads 7.84% (inactive); that for `O=C(O)c1cc([N+](=O)[O-])c(Nc2cccc3ccccc23)c([N+](=O)[O-])c1`, -7.55% (inactive); that for `COc1ccc(C(=O)c2c(C)c(CCC#N)n3ccccc23)c(OC)c1`, 0.761% (inactive).
The same measure, in the same setting: the result for `CC1CCCN(CCOCCOc2ccccc2-c2ccccc2)C1` (centres undefined) reads -31.6% (inactive).
With `CC(=O)c1ccc(-c2ccc(Cn3c(C)nc4cc(N)c(C)nc43)cc2)cc1`, the largest response in the series, negative = inhibition was 5.24% (inactive).
Consider `COCCOC(=O)C1=C(C)NC(=O)NC1c1cc2c(cc1Br)OCO2` (centres undefined), for which the largest response in the series, negative = inhibition is 10.6% (inactive).
Still for that read-out and setting: the result for `Cc1cc(C(F)(F)F)nc(SCC(=O)Nc2nccs2)n1` reads -13.1% (inactive); that for `CCc1ccccc1NC(=O)CSc1nnc([C@@H](NC(=O)OC(C)(C)C)C(C)C)o1`, 0.218% (inactive); that for `CSc1ncccc1C(=O)NC1CCCCCC1`, 8.17% (inactive).
Consider `Cc1cc(-c2n[nH]c(=S)n2/N=C/c2ccco2)n[nH]1`, for which the Potency is 79.4 µM (active).
In the case of `COc1ccc(S(=O)(=O)NCC(=O)NCc2cc(=O)n(C)c(=O)n2C)cc1F`, the largest response in the series, negative = inhibition was 14.7% (inactive).
`O=C1CC(Sc2ncn[nH]2)C(=O)N1c1ccccc1` (centres undefined): the Potency is 56.2 µM (active).
As for `CCN1C(=NCCc2cccnc2)N[C@@H](c2ccccc2)C(C(=O)OC)=C1C`, the largest response in the series, negative = inhibition is 4.98% (inactive) and 1.06% (inactive).
On the same count and under the same terms, the result for `Cc1ccc(CS(=O)(=O)c2ncc(Cl)c(C(=O)Nc3nnc(C)s3)n2)cc1` reads -13.2% (inactive); that for `CCn1cc(C(=O)N[C@@H](C)C(=O)NCCO)c(=O)c2cc3c(cc21)OCO3`, 20.9% (inactive).
Turning to `Cc1ccc(S(=O)(=O)NNC(=O)/C=C/c2cccc(F)c2)cc1`, the largest response in the series, negative = inhibition was 9.18% (inactive).
Consider `Cc1ccccc1C(=O)Nc1ccc(N2CCCCCC2)cc1`, for which the largest response in the series, negative = inhibition was -8.31% (inactive).
Turning to `C=CCn1c(CSc2nc3ccccc3s2)nnc1SCC(=O)NCc1ccco1`, the Potency is 15.8 µM (active).
Consider `O=C1c2cccc3cc(Br)cc(c23)C(=O)N1Nc1ccccc1`, for which the largest response in the series, negative = inhibition was 9.09% (inactive).
Still for that read-out and setting: the result for `CCOc1ccc2nc(SC(CC)C(=O)Nc3cc(C)on3)sc2c1` (centres undefined) reads 9.59% (inactive); that for `COc1ccc(-c2nc3ccccc3c(=O)n2CCc2ccc(O)cc2)cc1`, -0.523% (inactive); that for `Cc1ccccc1NC(=O)C1CCCN(C(=O)NCc2ccccc2)C1` (centres undefined), -0.998% (inactive).
The same measure, in the same setting: the result for `Cc1cccc(CNc2cc(-c3ccccc3Cl)ncn2)c1` reads 20.2% (inactive); that for `O=C(NCc1ccco1)/C(=C/c1ccco1)NC(=O)c1ccccc1`, -7.6% (inactive).
Turning to `O=C(O)CCCn1cc(NC(=O)COc2cccc(Cl)c2)cn1`, the largest response in the series, negative = inhibition is 12.9% (inactive).
As for `Cc1ccnc(-n2sc3ccccc3c2=O)n1`, the Potency was 2.51 µM (active).
`COC1=C/C(=C/c2c(N)n3nc(CC(=O)N4CCOCC4)sc3nc2=O)C=CC1=O`: the largest response in the series, negative = inhibition was -2.99% (inactive).
On the same count and under the same terms, with `CCc1ccccc1NC(=O)[C@@H]1CCC(=O)N1C1OC(=O)c2c1ccc(OC)c2OC` (some centres undefined) the figure was 9.06% (inactive); with `COc1ccc(-n2cnnc2SCC(=O)Nc2cccc(S(N)(=O)=O)c2)cc1`, 3.4% (inactive).
Same read-out and setting: the result for `Cc1cccc(N2CCN(C(=O)CCS(=O)(=O)c3ccc4c(c3)NC(=O)C(C)S4)CC2)c1C` (centres undefined) reads 10.9% (inactive); that for `CCOC(=O)c1c(N)sc(C(C)=O)c1C`, -34.1% (inactive); that for `CCOc1cccc(/C=N/NC(=S)NCCN2CCOCC2)c1O`, 9.81% (inactive).
In the case of `C/C=C/C=N/NC(=O)c1ccncc1`, the largest response in the series, negative = inhibition is -22.5% (inactive).
`COc1ccccc1NC(=O)CSc1nnc(-c2ccoc2C)n1CCc1ccccc1`: the largest response in the series, negative = inhibition is -0.913% (inactive).
Still for that read-out and setting: the result for `O=c1[nH]c(=O)c2nc3ccccc3nc2[nH]1` reads 8.31% (inactive); that for `CCn1c(SCC(=O)Nc2ccc3c(c2)OCCO3)nnc1C(C)C`, 18.9% (inactive); that for `CC(C)(C)OC(=O)NCCCCC1=CC2=CC(=O)C(C)(OC(=O)c3cccs3)C(=O)C2=CO1` (centres undefined), -1.92% (inactive).
In the case of `Cc1ccc(C(=O)O/N=C(\N)c2ccccn2)cc1Cl`, the largest response in the series, negative = inhibition is 2.02% (inactive).
On to `CC(CN1CCOCC1)OC(=O)c1ccc(C(C)(C)C)cc1` (centres undefined), for which the largest response in the series, negative = inhibition is -0.906% (inactive).
Regarding `COc1cc(NC(=O)NCC2CCN(Cc3ccc(C)cc3)CC2)cc(OC)c1OC`, the largest response in the series, negative = inhibition is 4.55% (inactive).
The same measure, in the same setting: the result for `CCOc1ccc(C2C3=C(CCCC3=O)N(CC(=O)O)C3=C2C(=O)CCC3)cc1` reads -3.36% (inactive); that for `COc1cc(C(=S)N2CCOCC2)cc(OC)c1OC(=O)c1cc([N+](=O)[O-])cc([N+](=O)[O-])c1`, 4.17% (inactive).
With `COc1ccc(N(CC(=O)NCC2CCCO2)C(=O)CCC(=O)Nc2nccs2)c(OC)c1` (centres undefined), the largest response in the series, negative = inhibition is 26.6% (inactive).
The same measure, in the same setting: with `O=C(Nc1cccnc1Cl)c1cc(-c2cccc(Cl)c2)on1` the figure was -6.07% (inactive).
Same read-out and setting: the result for `NS(=O)(=O)c1ccc(NC(=S)NC(=O)c2cccnc2)cc1` reads -95.1% (inactive).
Same read-out and setting: with `Oc1oc(-c2ccccc2Br)nc1/C=N/c1ccccn1` the figure was -0.12% (inactive).
For the molecule `N#C/C(=C\c1ccc(N2CCOCC2)o1)C(=O)N1CCOCC1`, the largest response in the series, negative = inhibition is -13.7% (inactive).
On the same count and under the same terms, the result for `CC(C)(Oc1ccc(C2CC2(Cl)Cl)cc1)C(=O)O` (centres undefined) reads 18% (inactive); that for `O=C(Nc1ccnn1C1CCN(C/C=C/c2ccc(F)cc2)CC1)C1CCCC1`, -2.59% (inactive); that for `Cc1cccc(C)c1OCC(=O)NC(Cc1c[nH]c2ccccc12)C(=O)O` (centres undefined), 12.2% (inactive).
As for `CCC(=O)NC(=S)Nc1ccc(NC(=O)c2ccco2)c(Cl)c1`, the Potency was 39.8 µM (active).
